# Some of the results follow. Activity calls are given as the source filed them.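 The calls were made as follows: active = compounds that slowed 12-hLO product formation enough to yield a measured IC50 potency; inactive = the rest.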
# Biological target: Polyunsaturated fatty acid lipoxygenase ALOX12 (Homo sapiens) (UniProt P18054)
# Assay: Cuvette-Based Assay for Inhibitors of 12-hLO (12-human lipoxygenase): 8HQ Series - Round 1
# Conditions: purified 12-hLO, cuvette UV 234 nm product formation
# Experimental: Assay Provider: Holman, T.R., University of California, Santa Cruz Screening Center PI: Austin, Christopher P. Screening Center: NIH Chemical Genomics Center The enzyme activity of 12-hLO was determined by a direct measurement of product formation by monitoring the absorbance at 234 nm in a 2 mL cuvette. IC50 values of inhibitors were obtained by measuring the enzymatic rate at a variety of concentrations (Carroll et al, Segraves et al).
# For control experiments, 2 mL of substrate buffer (10 uM arachidonic acid / 25 mM HEPES / 0.01% (v/v) Triton X-100, pH 8.0) was aliquoted in a cuvette with a magnetic stir bar. After equilibrium was ensured, an aliquot of inhibitor solvent was added (DMSO), and equilibrium was once again assured. The reaction was started by adding enzyme to the cuvette and the reaction was followed until completed. The inhibition experiments were performed as above, except the actual inhibitory compound was added instead of vehicle. To achieve an IC50, typically 5 concentrations of the inhibitor were studied. If the inhibitor concentration was constant, then five different reaction volumes were used. […] 3; No change in absorbance ensured. […] 5; No change in absorbance ensured. […]
# Chain of Polyunsaturated fatty acid lipoxygenase ALOX12 (Homo sapiens) (P18054 whole entry, looked up): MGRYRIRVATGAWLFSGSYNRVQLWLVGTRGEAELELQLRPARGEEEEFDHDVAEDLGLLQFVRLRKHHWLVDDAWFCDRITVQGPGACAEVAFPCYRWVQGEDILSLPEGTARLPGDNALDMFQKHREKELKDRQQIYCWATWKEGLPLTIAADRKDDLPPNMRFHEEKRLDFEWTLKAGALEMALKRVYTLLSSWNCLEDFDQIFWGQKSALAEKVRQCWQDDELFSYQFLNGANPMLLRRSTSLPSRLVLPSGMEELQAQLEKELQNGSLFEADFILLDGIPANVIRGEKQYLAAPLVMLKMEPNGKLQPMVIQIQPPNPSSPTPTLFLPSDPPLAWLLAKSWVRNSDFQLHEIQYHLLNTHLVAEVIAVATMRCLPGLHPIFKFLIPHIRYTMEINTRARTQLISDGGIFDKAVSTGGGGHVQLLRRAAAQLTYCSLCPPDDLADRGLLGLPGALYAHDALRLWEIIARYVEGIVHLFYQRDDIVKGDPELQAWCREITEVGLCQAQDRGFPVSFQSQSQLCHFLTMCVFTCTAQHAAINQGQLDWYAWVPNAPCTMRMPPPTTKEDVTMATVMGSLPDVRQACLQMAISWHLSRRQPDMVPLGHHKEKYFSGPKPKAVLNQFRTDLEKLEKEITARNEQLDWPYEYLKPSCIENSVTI
row,Compound,Potency
1,CC(=O)NC(c1cccs1)c1cc(Cl)c2cccnc2c1O (stereo unspecified),1000 nM (active)
